Reference: PubChem BioAssay (Tox21)
Records with an inconclusive call do not appear. The source made the active and inactive calls. Calls come from the whole dose curve; as a rule, active = well fitted curve in the direction sought with a large enough effect in the repeat runs; inconclusive = weak or mixed curves; inactive = no such curve, though single readings can be large; an effect the other way counts as inactive or inconclusive.

Columns and labels:
[1] = A CellTox Green Cytotoxicity Assay to monitor cytotoxicity in HEK293 cells - 32 hour (AID 1224881); note: nearly all actives have a fitted effect of over 40% in size
In short: (§1)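 Fluorescence intensity, read at 0, 8, 16, 24, 32 and 40 h of compound treatment, reflected dye binding to DNA of dead HEK293 cells; compounds (23 nL, DMSO) were added 5 h after plating cells with reagent.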

[2] = A CellTox Green Cytotoxicity Assay to monitor cytotoxicity in HepG2 cells - 0 hour (AID 1224882); note: nearly all actives have a fitted effect of over 35% in size
In short: (§2)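 Using 1536-well format, dye-containing HepG2 suspension was seeded, allowed 5 h at 37 C/5% CO2, dosed by pintool with compounds, positive and negative controls, and imaged for fluorescence across 40 h.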

[3] = A CellTox Green Cytotoxicity Assay to monitor cytotoxicity in HepG2 cells - 32 hour (AID 1224883); note: nearly all actives have a fitted effect of over 50% in size
In short: as §2

[4] = A CellTox Green Cytotoxicity Assay to monitor cytotoxicity in HEK293 cells - 8 hour (AID 1224884); note: nearly all actives have a fitted effect of over 35% in size
In short: as §1

[5] = qHTS RealTime-Glo MT Cell Viability Assay in HepG2 cells - 16 hour (AID 1224885); note: nearly all actives have a fitted effect of over 50% in size
In short: (§3)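 Cell number in HepG2 cultures estimated from NanoLuc luminescence generated by metabolic reduction of a prosubstrate by living cells. The homogeneous, nonlytic format allowed repeated reads at 0, 8, 16, 24, 32 and 40 h of compound exposure.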

[6] = qHTS RealTime-Glo MT Cell Viability Assay in HEK293 cells - 24 hour (AID 1224886); note: top concentration of the series differs between compounds; nearly all actives have a fitted effect of over 50% in size
In short: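 Homogeneous bioluminescent viability format in HEK293 cells (600 cells/well). Following 5 h at 37 C/5% CO2, 23 nL compound was pintooled; the signal was measured repeatedly during 40 h incubation.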

[7] = qHTS RealTime-Glo MT Cell Viability Assay in HEK293 cells - 8 hour (AID 1224887); note: top concentration of the series differs between compounds; nearly all actives have a fitted effect of over 50% in size
In short: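 Viable HEK293 cells reduce a cell-permeant prosubstrate; the product diffuses out and is consumed by NanoLuc in the medium to give light. Compounds went in after a 5 h incubation and plates were read over the treatment course.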

[8] = A CellTox Green Cytotoxicity Assay to monitor cytotoxicity in HEK293 cells - 16 hour (AID 1224888); note: nearly all actives have a fitted effect of over 35% in size
In short: as §1

[9] = qHTS RealTime-Glo MT Cell Viability Assay in HepG2 cells - 0 hour (AID 1224889); note: nearly all actives have a fitted effect of over 50% in size
In short: as §3

[10] = A CellTox Green Cytotoxicity Assay to monitor cytotoxicity in HepG2 cells - 8 hour (AID 1224890); note: nearly all actives have a fitted effect of over 45% in size
In short: as §2

Measured: Potency

C=CCC1(C(C)CC)C(=O)NC(=O)NC1=O (stereo not drawn)
inactive: [1] | [2] | [3] | [4] | [5] | [6] | [7] | [8] | [9] | [10]

N[C@@H](Cc1ccc(Oc2cc(I)c(O)c(I)c2)c(I)c1)C(=O)O
inactive: [1] | [2] | [3] | [4] | [5] | [6] | [7] | [8] | [9] | [10]

BrCCc1ccccc1
inactive: [1] | [2] | [3] | [4] | [5] | [6] | [7] | [8] | [9] | [10]

CC(C)(O)C(Cl)(Cl)Cl
inactive: [1] | [2] | [3] | [4] | [5] | [6] | [7] | [8] | [9]

CCSC(=O)Cl
inactive: [1] | [2] | [3] | [4] | [5] | [6] | [7] | [8] | [9] | [10]

COc1ccc2c(C(=O)c3ccc(Cl)cc3)c(C)n(CC(=O)O)c2c1
inactive: [1] | [2] | [3] | [4] | [5] | [6] | [7] | [8]

C#CCOC(=O)/C=C(C)/C=C/CC(C)CCCC(C)C (stereo not drawn)
inactive: [1] | [2] | [3] | [4] | [5] | [6] | [7] | [8] | [9] | [10]

CCC(C)C(C)(COC(N)=O)COC(N)=O (stereo not drawn)
inactive: [1] | [2] | [3] | [4] | [5] | [6] | [7] | [8] | [9] | [10]

Cl/C=C/CCl
inactive: [1] | [2] | [3] | [4] | [5] | [6] | [7] | [8] | [9] | [10]

C=C(Cl)CCl
inactive: [1] | [2] | [3] | [4] | [5] | [6] | [7] | [8] | [9] | [10]

CCC1(c2cccc(O)c2)CCCCN(C)C1 (stereo not drawn)
inactive: [1] | [2] | [3] | [4] | [5] | [6] | [7] | [8] | [9] | [10]

C=CC(=O)OCCN(C)C
inactive: [1] | [2] | [3] | [4] | [5] | [6] | [7] | [8] | [9] | [10]

O=C(Cl)C(Cl)Cl
inactive: [1] | [2] | [3] | [4] | [5] | [6] | [7] | [8] | [9] | [10]

O=C1CC(=O)NC(=O)N1
inactive: [1] | [2] | [3] | [4] | [5] | [6] | [7] | [8] | [9] | [10]

O=C(Cl)/C=C/C(=O)Cl
inactive: [1] | [2] | [3] | [4] | [5] | [6] | [7] | [8] | [9] | [10]

CCOP(=O)(CN(CCO)CCO)OCC
inactive: [1] | [2] | [3] | [4] | [5] | [6] | [7] | [8] | [9] | [10]

CCOC(=O)CC(SP(=S)(OC)OC)C(=O)OCC (stereo not drawn)
inactive: [1] | [2] | [3] | [4] | [5] | [6] | [7] | [8] | [9] | [10]

O=c1[nH]c2ccccc2o1
inactive: [1] | [2] | [3] | [4] | [5] | [6] | [7] | [8] | [10]

ClCCN1CCCC1
inactive: [1] | [2] | [3] | [4] | [5] | [6] | [7] | [8] | [9] | [10]

CCOC(=O)c1ncn2c1CN(C)C(=O)c1c(I)cccc1-2
inactive: [1] | [2] | [3] | [4] | [5] | [6] | [7] | [8] | [9] | [10]

NCCOS(=O)(=O)O
inactive: [1] | [2] | [3] | [4] | [5] | [6] | [7] | [8] | [10]

CCCOC(=O)c1cncn1C(C)c1ccccc1 (stereo not drawn)
inactive: [1] | [2] | [3] | [4] | [5] | [6] | [7] | [8] | [9] | [10]

CC(C)C(C)(N)C#N (stereo not drawn)
inactive: [1] | [2] | [3] | [4] | [5] | [6] | [7] | [8] | [9] | [10]

CCCC(C)C1(CC)C(=O)N=C(S)NC1=O (stereo not drawn)
inactive: [1] | [2] | [3] | [4] | [5] | [6] | [7] | [8] | [10]

O=C(Cl)c1ccccc1
inactive: [1] | [2] | [3] | [4] | [5] | [6] | [7] | [8] | [10]
